Results: PubChem BioAssay (NCI)
The panel holds about 83,000 compounds, 20% with a hit somewhere; the sample as a whole holds those more often.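 Compound tested at a single concentration for 48 hours in 96-well plates; a percent growth value below 10 was scored as active.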 Activity calls are given as the source filed them.

Tests used:
Assay in all cases: NCI-60 one-dose screen, 48 h (100 = growth as untreated, 0 = no growth, -100 = all killed)
Conditions in all cases: 10 µM unless noted
DU-145 prostate = system: DU-145 prostate
K-562 leukemia = system: K-562 leukemia
MALME-3M melanoma = system: MALME-3M melanoma
MDA-MB-231 breast = system: MDA-MB-231 breast
RXF 393 renal = system: RXF 393 renal
SF-268 CNS = system: SF-268 CNS
SF-295 CNS = system: SF-295 CNS
SF-539 CNS = system: SF-539 CNS
UACC-257 melanoma = system: UACC-257 melanoma
M14 melanoma = system: M14 melanoma

Measured: growth

CCOC(=O)C1=C(c2ccccc2)N=C2SC=C(c3ccc(Cl)cc3)N2C1c1ccc(Cl)cc1 (stereo not given)
inactive: DU-145 prostate 87.7% | K-562 leukemia 73.8% | MALME-3M melanoma 87.2% | MDA-MB-231 breast 74.2% | RXF 393 renal 72% | SF-268 CNS 78.8% | SF-295 CNS 88.9% | SF-539 CNS 92.8% | UACC-257 melanoma 64.9% | M14 melanoma 82.8%

CCN1C(=S)N(c2ccccc2)C2C1NN=c1s/c(=C3\C(=O)N(C(C)C)c4ccccc43)c(=O)n12 (stereo not given)
inactive: DU-145 prostate 58% | K-562 leukemia 87.2% | MALME-3M melanoma 60.7% | MDA-MB-231 breast 36.5% | RXF 393 renal 107% | SF-268 CNS 95.8% | SF-295 CNS 98.9% | SF-539 CNS 10.4% | UACC-257 melanoma 92.7% | M14 melanoma 81.8%

O=c1c2cnn(-c3ccccc3)c2n2c(CN3CCOCC3)nnc2n1-c1ccccc1
inactive: DU-145 prostate 105% | K-562 leukemia 88.2% | MALME-3M melanoma 124% | MDA-MB-231 breast 106% | RXF 393 renal 119% | SF-268 CNS 104% | SF-295 CNS 98.6% | SF-539 CNS 99.2% | UACC-257 melanoma 101% | M14 melanoma 98.2%

NC(=O)c1ccc(-c2c3ccccc3cc3c2ccc2ccccc23)cc1
inactive: DU-145 prostate 53.3% | K-562 leukemia 14% | MALME-3M melanoma 54.7% | MDA-MB-231 breast 42.2% | RXF 393 renal 23% | SF-268 CNS 56% | SF-295 CNS 46.1% | SF-539 CNS 34.5% | UACC-257 melanoma 52.4% | M14 melanoma 14.9%

CC1(C)COB(OCC(C)(C)COB2OCC(C)(C)CO2)OC1
inactive: DU-145 prostate 103% | K-562 leukemia 106% | MALME-3M melanoma 93.8% | MDA-MB-231 breast 112% | RXF 393 renal 123% | SF-268 CNS 100% | SF-295 CNS 97.4% | SF-539 CNS 98.3% | UACC-257 melanoma 98.6% | M14 melanoma 105%

Cc1[nH]c(C(=O)Nc2ccc(C(=O)N3CCN(c4cc5c(cc4F)c(=O)c(C(=O)O)cn5C4CC4)CC3)cc2OC(C)C)c(Cl)c1Cl
inactive: DU-145 prostate 87.2% | K-562 leukemia 56.4% | MALME-3M melanoma 89% | MDA-MB-231 breast 80.3% | RXF 393 renal 82.4% | SF-268 CNS 78.1% | SF-295 CNS 81.4% | SF-539 CNS 75.3% | UACC-257 melanoma 82.5% | M14 melanoma 73.2%

C#CCOc1cccc(Nc2ncnc3cc(NC(=O)C=C)ccc23)c1
inactive: MALME-3M melanoma 33.9% | MDA-MB-231 breast 20.5% | SF-268 CNS 27.6% | SF-295 CNS 45% | UACC-257 melanoma 25.3% | M14 melanoma 13%
active: DU-145 prostate 5.4% | K-562 leukemia 5.87% | RXF 393 renal -17% | SF-539 CNS 0.0579%

Nc1n[nH]c2cccc(C#Cc3cccc(C(=O)Nc4cc(C(F)(F)F)cc(C(F)(F)F)c4)c3)c12
active: K-562 leukemia 4.87%
inactive: DU-145 prostate 91.5% | MALME-3M melanoma 53.4% | MDA-MB-231 breast 51.9% | RXF 393 renal 50.5% | SF-268 CNS 68.8% | SF-295 CNS 77.9% | SF-539 CNS 53.3% | UACC-257 melanoma 71.6% | M14 melanoma 34.1%

Nc1nc2ccc(-c3nc4ccc5[nH]ncc5c4c4c3CCCC4)cc2s1
inactive: DU-145 prostate 111% | K-562 leukemia 94.9% | MALME-3M melanoma 94.5% | MDA-MB-231 breast 106% | RXF 393 renal 109% | SF-268 CNS 98.8% | SF-295 CNS 108% | SF-539 CNS 106% | UACC-257 melanoma 88.1% | M14 melanoma 101%

Nc1nc2ccccc2c2c1S(=O)(=O)c1ccc(Cl)cc1C2=O
active: MALME-3M melanoma -21%
inactive: DU-145 prostate 26.3% | K-562 leukemia 11.5% | MDA-MB-231 breast 17.5% | RXF 393 renal 10.2% | SF-268 CNS 24.4% | SF-295 CNS 31.8% | SF-539 CNS 11.2% | UACC-257 melanoma 24.7% | M14 melanoma 17.8%

CCOC(=O)c1c2c(n3cccc(F)c13)C(=O)c1ncccc1C2=O
active: DU-145 prostate 3.34% | K-562 leukemia 9.2% | RXF 393 renal 1.36% | SF-295 CNS 3.24% | SF-539 CNS -9.12% | M14 melanoma -33.1%
inactive: MALME-3M melanoma 25.6% | MDA-MB-231 breast 38.2% | SF-268 CNS 20.9% | UACC-257 melanoma 12.7%

Fc1cccc(Oc2ccc(Nc3ncnc4ccc(OCCCN5CCOCC5)cc34)cc2Cl)c1
active: K-562 leukemia 3.55% | M14 melanoma -44%
inactive: DU-145 prostate 52.5% | MALME-3M melanoma 24.6% | MDA-MB-231 breast 61.4% | RXF 393 renal 55.5% | SF-268 CNS 54.4% | SF-295 CNS 82.7% | SF-539 CNS 88.1% | UACC-257 melanoma 12.5%

Oc1c(I)cc(I)cc1CNCCN(Cc1ccccn1)Cc1ccccn1
active: DU-145 prostate -74.1% | K-562 leukemia 0.636% | MALME-3M melanoma -62.1% | MDA-MB-231 breast -36.1% | RXF 393 renal -85.5% | SF-268 CNS 1.18% | SF-295 CNS -84.6% | SF-539 CNS -56.6% | UACC-257 melanoma -58.7% | M14 melanoma -32.5%

CSc1nc(N)c(NS(=O)(=O)c2ccc(C(C)=O)cc2)c(=O)[nH]1
inactive: DU-145 prostate 110% | K-562 leukemia 96% | MALME-3M melanoma 100% | MDA-MB-231 breast 104% | RXF 393 renal 96.9% | SF-268 CNS 99.9% | SF-295 CNS 97.3% | SF-539 CNS 112% | UACC-257 melanoma 105% | M14 melanoma 89.3%

O=c1scc(-c2ccc(C(F)(F)F)cc2)s1
inactive: DU-145 prostate 110% | K-562 leukemia 99.9% | MALME-3M melanoma 115% | MDA-MB-231 breast 104% | RXF 393 renal 87.4% | SF-268 CNS 100% | SF-295 CNS 85.6% | SF-539 CNS 111% | UACC-257 melanoma 82.9% | M14 melanoma 104%

C1CN(SSN2CCOCC2)CCO1
active: DU-145 prostate 3.92% [100 µM] | MALME-3M melanoma -53.1% [100 µM] | MDA-MB-231 breast -79.4% [100 µM] | RXF 393 renal -62.6% [100 µM] | SF-268 CNS -78.9% [100 µM] | SF-295 CNS 5.96% [100 µM] | SF-539 CNS -37.6% [100 µM] | M14 melanoma -7.16% [100 µM]
inactive: K-562 leukemia 15.2% [100 µM] | UACC-257 melanoma 49.6% [100 µM]
